# Measurements reported in PubChem BioAssay (NCATS).
# Unmarked numbers belong to inactive results. No rule for the calls is given here.
# Tested on: HIV-1 nucleocapsid protein NCp7 (binding to TG oligonucleotide)
# Experiment: HIV Nucleocapsid (AID 346);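 also: potency is for inhibitors that block NC binding and lower polarization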
# Settings: HIV-1 NC / fluorescein-TGTGTGTG probe, fluorescence polarization
# Summary of the method: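 Reagents dispensed (10 nM TG4xF, 100 nM HIV-1 NC), plates spun, compounds pin-transferred, then incubated 1 hr at room temperature before FP imaging. Buffer: Hepes pH 7.5, 250mM NaCl, 1uM ZnCl2, 100 uM TCEP, 5 mM 2-mercaptoethanol.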
# Potency is read from the fitted curve at half-maximal effect.
row,SMILES,Potency [µM]
1,N#Cc1ccc(CN2CC3(CCN(C(=O)c4ccncc4)CC3)C2)cc1,> 20
2,COc1ccccc1-c1nccc(N2CCN(C)CC2)n1,> 20
3,COc1ccccc1CNc1ncnc2ccc(-c3ccccc3C#N)cc12,> 20
4,O=C(c1ccco1)N1CCC2(CCCN(c3ccccc3)C2)CC1,> 20
5,CN(C)c1ncc2nc(CCc3ccccc3)c(=O)n(C3CC3)c2n1,> 20
6,COc1ccccc1-c1cc(NCc2cccnc2)ncn1,> 20
7,N#CCCn1c(=O)c(-c2ccccc2)nc2cnc(Oc3ccccc3)nc21,> 20
8,O=C(c1ccncc1)N1CCC2(CCCN(c3ccccn3)C2)CC1,> 20
9,COc1ccc(NC(=O)N2CCC3(CC2)CCN(C(=O)c2cc(C(F)(F)F)cc(C(F)(F)F)c2)CC3)cc1,> 20
10,N#Cc1cccc(-c2cc(NCc3ccccc3)ncn2)c1,> 20
11,O=C(c1csnn1)N1CCC2(CC1)CN(c1ccccc1)C2,> 20
12,CC(C)NC(=O)N1CCCC2(CCN(C(=O)c3ccco3)CC2)C1,> 20
13,CCNc1ncc2nc(-c3ccc(Cl)cc3)c(=O)n(CCC#N)c2n1,> 20
14,COc1ncc2nc(-c3cccs3)c(=O)n(Cc3cccs3)c2n1,> 20
15,CC(=O)N1CCC[C@@]2(CCN(c3ccccc3)C2)C1,> 20
16,CNc1nc(-c2c(C)noc2C)nc2ccccc12,> 20
17,O=c1c(-c2cccc(F)c2)nc2cncnc2n1C1CC1,> 20
18,CN(C)c1ccc(-c2nccc(Nc3ccc(F)cc3)n2)cc1,> 20
19,O=C(Nc1ccccc1)N1CCC2(CC1)CCN(C(=O)c1cnccn1)CC2,> 20
20,O=c1c(-c2cccc(Cl)c2)nc2cncnc2n1-c1ccccc1,> 20

row,SMILES,Potency [µM]
1,N#Cc1cccc(-c2nc(NCc3cccs3)c3ccccc3n2)c1,> 20
2,Cn1cccc1C(=O)N1CCC[C@@]2(CCN(c3cccc(-c4ccccc4)c3)C2)C1,> 20
3,COc1ccccc1CN1CCCC2(CCNCC2)C1,> 4
4,COc1ccc(-c2nc3cnc(Nc4ccccc4)nc3n(Cc3cccs3)c2=O)cc1,> 16
5,COc1ncc2nc(C)c(=O)n(C)c2n1,> 20
6,N#Cc1ccc(CN2CC[C@@]3(CCCN(C(=O)c4ccco4)C3)C2)cc1,> 20
7,CN(C)C(=O)c1ccc(-c2ccc3ncnc(NC4CC4)c3c2)cc1,> 20
8,COc1cccc(-c2ccc3ncnc(NCc4ccccc4OC)c3c2)c1,> 20
9,N#CCCn1c(=O)c(CCc2ccccc2)nc2cnc(Nc3ccccc3)nc21,> 4
10,COc1ccc(-c2nc3cnc(N(C)C)nc3n(C)c2=O)cc1,> 4
11,COc1ccc2[nH]cc(CCNc3cc(-c4ccccc4OC)ncn3)c2c1,> 20
12,N#CCCn1c(=O)c(-c2cccs2)nc2cnc(Nc3ccccc3)nc21,> 20
13,COCCn1c(=O)c(-c2cc(F)cc(F)c2)nc2cnc(N3CCOCC3)nc21,> 20
14,COCCn1c(=O)c(-c2ccc(Cl)cc2)nc2cnc(Oc3ccccc3)nc21,> 20
15,COc1ccc(Oc2ncc3nc(-c4cccs4)c(=O)n(-c4ccccc4)c3n2)cc1,> 20
16,CC(=O)N1CCC2(CC1)CN(Cc1cc(C(F)(F)F)cc(C(F)(F)F)c1)C2,> 20
17,O=C(c1cc(C(F)(F)F)cc(C(F)(F)F)c1)N1CCC[C@@]2(CCN(Cc3ccccc3)C2)C1,> 4
18,COc1ccccc1CN1CCC2(CC1)CCN(S(=O)(=O)c1ccccc1)CC2,> 20
19,O=c1c(CCc2ccccc2)nc2cncnc2n1Cc1ccccc1,> 20
20,Cc1ccccc1-c1ccc2ncnc(N(C)Cc3ccco3)c2c1,> 20
